We go through 44 compounds from paper PMC4336329 (PLoS ONE, 2015).

Hit rate of the full screen: of about 310,000 compounds, about 2,200 (0.71%) showed an effect of 50% or more. The effect is printed as a negative number. The entries come from a sample that favours strong results as a whole.

Chain of human ether-à-go-go-related gene (hERG) potassium channel (Q12809 whole entry, looked up): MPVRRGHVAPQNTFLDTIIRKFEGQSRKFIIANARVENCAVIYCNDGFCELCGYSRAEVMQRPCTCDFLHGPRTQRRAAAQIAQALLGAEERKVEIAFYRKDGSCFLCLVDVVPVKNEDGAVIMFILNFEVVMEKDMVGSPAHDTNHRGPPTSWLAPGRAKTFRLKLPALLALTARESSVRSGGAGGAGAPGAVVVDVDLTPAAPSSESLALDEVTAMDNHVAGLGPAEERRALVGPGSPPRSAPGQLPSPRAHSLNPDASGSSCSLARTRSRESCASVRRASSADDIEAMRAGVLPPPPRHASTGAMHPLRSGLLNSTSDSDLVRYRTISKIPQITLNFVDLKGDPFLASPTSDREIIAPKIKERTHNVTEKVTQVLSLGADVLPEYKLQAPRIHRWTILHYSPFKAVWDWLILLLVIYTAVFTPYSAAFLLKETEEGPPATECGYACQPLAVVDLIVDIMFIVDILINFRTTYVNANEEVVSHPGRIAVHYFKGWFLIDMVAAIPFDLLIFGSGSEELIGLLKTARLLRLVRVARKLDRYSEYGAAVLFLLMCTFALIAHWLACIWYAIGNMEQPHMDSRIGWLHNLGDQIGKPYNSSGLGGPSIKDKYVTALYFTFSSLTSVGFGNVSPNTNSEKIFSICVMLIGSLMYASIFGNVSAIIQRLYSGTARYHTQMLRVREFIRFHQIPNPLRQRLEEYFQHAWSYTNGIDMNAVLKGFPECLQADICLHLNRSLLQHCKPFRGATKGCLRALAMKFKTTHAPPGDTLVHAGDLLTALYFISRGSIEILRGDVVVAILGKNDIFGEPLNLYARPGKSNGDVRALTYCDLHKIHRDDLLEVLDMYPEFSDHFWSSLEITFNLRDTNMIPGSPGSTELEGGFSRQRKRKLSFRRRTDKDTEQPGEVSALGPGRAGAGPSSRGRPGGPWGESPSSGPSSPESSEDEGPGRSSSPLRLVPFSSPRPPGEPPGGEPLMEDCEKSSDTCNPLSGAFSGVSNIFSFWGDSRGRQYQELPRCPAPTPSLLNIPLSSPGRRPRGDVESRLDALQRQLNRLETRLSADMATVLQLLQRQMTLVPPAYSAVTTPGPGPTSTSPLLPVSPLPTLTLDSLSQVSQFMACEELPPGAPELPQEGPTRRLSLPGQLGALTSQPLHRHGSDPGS

The assay addresses human ether-à-go-go-related gene (hERG) potassium channel (human, UniProt Q12809). Put plainly: primary screen, population patch clamp on CHO cells stably expressing hERG; higher = less effect of the substance. As for the experimental part:
Briefly, Chinese hamster ovary (CHO) cells stably expressing the hERG channel were dislodged from tissue culture flasks and dispensed into PPC plates. […] During the recording, background leak currents were estimated by a 100 ms step to -80 mV from an initial holding potential of -70 mV and subtracted from the subsequent current measurement. The campaign was conducted in two phases using slight differences in recording protocol. In the first phase, the initial voltage pulse used a 100 ms step to -30 mV from a holding potential of -70 mV, a 2 s conditioning step to +25 mV, and a 2 s test step to -30 mV. During the second phase of the screen, the potential during the conditioning step was raised to +45 mV. In both phases of the campaign, a secondary voltage pulse was applied using the same parameters as the second phase initial pulse. The initial and secondary pulses were applied in the absence of compound, and upon application of 1 μM and 10 μM test concentrations. Small molecule effects on hERG current density were quantified by […].
Regarding `COCCCn1c(=N)c(C(=O)NC2CCCCC2)cc2c(=O)n3ccccc3nc21`, the “hERG current change (%, negative = inhibition) at 1uM” value was -81.6%. In the case of `CCCn1c(=N)c(C(=O)NCC2CCCO2)cc2c(=O)n3cccc(C)c3nc21` (centres unmarked) it was -78.3%; in that of `Cc1sc2nc(CN3CCCCC3)nc(Nc3ccc4c(c3)OCCO4)c2c1C`, -89.2%; in that of `O=C(Nc1ccncc1)c1ccc(F)cc1`, 7.66%.

As for `N#CCCN=C(NS(=O)(=O)c1ccccc1)c1ccccc1`, the “hERG current change (%, negative = inhibition) at 1uM” value came to 2.49%. In the case of `CCOC(=O)CNC(=O)/C(=C\c1ccc(F)cc1)NC(=O)c1ccccc1` it was -11.7%; in that of `CCn1nc(C)c(/C=N/NC(=O)CSc2ccccn2)c1C`, 10.3%. In the case of `COc1cccc(OCC(=O)N2CCC3(CC2)CC(=O)c2ccccc2O3)c1`, the “hERG current change (%, negative = inhibition) at 1uM” value is -5.23%. As for `COc1cccc(CN2CCN(Cc3nc(C(C)C)cs3)CC2CCO)c1` (centres unmarked), the figure is -20%; as for `O=C(c1ccc2c(c1)OCO2)C1CCCN(Cc2ccc(OC(F)F)cc2)C1` (centres unmarked), -53%.

As to `Cc1ccc(C)c(NC(=S)NCCSc2ccc(Cl)cc2)c1`, the “hERG current change (%, negative = inhibition) at 1uM” value is on record as 11.9%. In the case of `COc1ccc(C2C=C(Nc3ccccc3)C(=O)N2c2ccccc2)cc1OC` (centres unmarked) it was 20.1%. As for `O=C(CN1CCN(C(=O)c2ccccc2F)CC1)Nc1ccc(Br)cc1`, the figure is -56.5%; as for `Cc1cccn2c(=O)c3cc(C(=O)NC4CCCCC4)c(=N)n(Cc4ccc(F)cc4)c3nc12`, -16%. As for `CCOC(=O)c1sc(NC(=O)c2ccc(OC)cc2)nc1C`, the figure is 15.9%; as for `CCOC(=O)C1=C(N)OC2=C(C(=O)CC(C)(C)C2)C1c1ccco1` (centres unmarked), -7.98%. For `CCN(C(=O)C1=COCCO1)c1nc2c(C)cccc2s1`, the “hERG current change (%, negative = inhibition) at 1uM” value turned out to be 0.721%. In the case of `COc1ccccc1CCc1nnc(CCC(=O)N(C)Cc2cccc3cnccc23)o1` it was -53.3%; in that of `CCCCc1nnc(NC(=O)COC)s1`, 16.3%; in that of `CC(=O)N1CCN(C(=O)c2ccc(-c3cccc(C(F)(F)F)c3)o2)CC1`, -19.2%. As for `O=C(Cn1nc(C(=O)O)c2ccccc2c1=O)Nc1ccc2c(c1)C(=O)c1ccccc1C2=O`, the “hERG current change (%, negative = inhibition) at 1uM” value stood at 6.96%.

Turning to `O=C(COc1ccc(Br)cc1)N1CCN(C2CCCC2)CC1`, the “hERG current change (%, negative = inhibition) at 1uM” value is -42.1%. In the case of `O=C(CN1CCN(C(=O)c2ccccc2)CC1)Nc1ccc(Cl)cc1F` it was -54.8%; in that of `COc1cccc(C(=O)Nc2cccc(C(C)=O)c2)c1`, 11.4%; in that of `O=[N+]([O-])c1ccc(OCC(O)CNCCNc2nccc(C(F)(F)F)n2)cc1` (centres unmarked), -77.9%. Take `COc1ccc(C(=O)Nc2ccnn2C2CCN(CCC(C)c3ccc(C)o3)CC2)cc1` (centres unmarked): the “hERG current change (%, negative = inhibition) at 1uM” value was found to be -18%. As for `Cc1ccccc1CN1C2=NCCN2c2ccccc21.Cl`, the figure is -13.7%; as for `COc1cc(/C=N/Nc2nn3cnnc3c3ccccc23)ccc1O`, 20.3%. As for `CC[n+]1c(/C=C/c2ccc(N(C)C)cc2)ccc2ccccc21.[I-]`, the figure is -27%; as for `OCCC1CN(Cc2ccc(F)cc2)CCN1CCCc1ccccc1` (centres unmarked), -55%; as for `COc1ccc(CN(C(=O)COc2ccccc2)c2ccccc2C(=O)O)cc1`, 22%.

On to `COc1ccc(N/C=C/C(=O)c2ccccc2)cc1`, for which the “hERG current change (%, negative = inhibition) at 1uM” value is 11%. As for `Fc1cccc(Cc2noc(CN3CCC(c4ccncc4)CC3)n2)c1`, the figure is -1.98%.

Regarding `CCOC(=O)c1c(C)[nH]c(C(=O)N2CCN(C(=O)OCC)CC2)c1C`, the “hERG current change (%, negative = inhibition) at 1uM” value was 7.64%. As for `Cc1ccc(CNC(=O)c2nn(C)c(C)c2[N+](=O)[O-])cc1`, the figure is 5.74%; as for `Cc1cccc(NC(=O)NC2CC3CCC(C2)N3Cc2ccco2)c1` (centres unmarked), -8.04%. As for `O=S(=O)(Nc1cc(F)ccc1F)c1cccc2nsnc12`, the figure is 14.5%; as for `CCC(Oc1ccc2c(c1)C(=O)CC(C)(C)O2)C(=O)NCCN1CCCCCC1.O=C(O)C(=O)O` (centres unmarked), -9.15%. Consider `CC1(C(=O)O)COC(c2ccc([N+](=O)[O-])cc2)OC1` (centres unmarked), for which the “hERG current change (%, negative = inhibition) at 1uM” value came to 2.26%. Take `Cc1ccccc1NC(=O)CCCN1C(=O)C2CC=CCC2C1=O` (centres unmarked): the “hERG current change (%, negative = inhibition) at 1uM” value came to 14.5%. As for `COc1ccc(C(=O)ON=C2CCN(c3ccc([N+](=O)[O-])cc3)CC2)cc1`, the figure is -57.7%; as for `O=C(/C=C/c1ccccc1)C1=C(O)C(=O)N(CCO)C1c1ccccc1[N+](=O)[O-]` (centres unmarked), 11.9%. In the case of `CCOC(=O)C1(CCc2ccccc2)CCN(Cc2ccc(OC)cc2)CC1`, the “hERG current change (%, negative = inhibition) at 1uM” value is -86.9%. In the case of `COc1ccc(/C=C/CN2CCN(CC(C)C)C(CCO)C2)cc1` (centres unmarked) it was -0.433%.
